The source of these data is PubChem BioAssay (NCATS).

The subject of test [1] is CAOV3. Nature of the test: Primary qHTS to identify gynecologic anti-cancer compounds using libraries of approved drugs and bioactive compounds (AID 1345084). Further: on the % scale 0 is the no-effect control and ±100 the full control effect; nearly all actives have a fitted effect of over 55% in size. The conditions noted are these: Gynecologic cancer cell panel viability, ATPlite luminescence, 48 h; series mostly up to 57.5 µM. In outline: (§1)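 Luminescence from the ATPlite ATP-monitoring reagent indicates viable cell number; lower signal means cytotoxicity. Cells received compound 16 h after seeding and were exposed for 48 h across five concentrations.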

Test [2] concerns CASKI. The description is as above. The conditions noted are these: Gynecologic cancer cell panel viability, ATPlite luminescence, 48 h; series mostly up to 57.5 µM. In outline: as §1
In test [3] the test system is Es-2. The description is as above. The conditions noted are these: Gynecologic cancer cell panel viability, ATPlite luminescence, 48 h; series mostly up to 57.5 µM. The gist of the method:
as §1

Test [4] concerns HeLa. The description is as above. To be noted: Gynecologic cancer cell panel viability, ATPlite luminescence, 48 h; series mostly up to 57.5 µM. In outline:
as §1

The test system of test [5] is Hek293T. The test is described as above. The conditions noted are these: Gynecologic cancer cell panel viability, ATPlite luminescence, 48 h, control line for the selectivity index; series mostly up to 57.5 µM. In outline: as §1
Test [6] deals with JEG-3. The description is as above. The conditions noted are these: Gynecologic cancer cell panel viability, ATPlite luminescence, 48 h; series mostly up to 57.5 µM. The gist of the method:
as §1

Test [7] has as its system OV90. The description is as above. To be noted: Gynecologic cancer cell panel viability, ATPlite luminescence, 48 h; series mostly up to 57.5 µM. The gist of the method:
as §1

Test [8] has as its system PA-1. The description is as above. To be noted: Gynecologic cancer cell panel viability, ATPlite luminescence, 48 h; series mostly up to 57.5 µM. In outline:
as §1

For test [9], the system named is SKOV3. Described as above. To be noted: Gynecologic cancer cell panel viability, ATPlite luminescence, 48 h; series mostly up to 57.5 µM. The gist of the method:
as §1

Test [10] has as its system Tov-21-G. The test is described as above. The conditions noted are these: Gynecologic cancer cell panel viability, ATPlite luminescence, 48 h; series mostly up to 57.5 µM. In outline: as §1
Test [11] has as its system Tov112D. The description is as above. The conditions noted are these: Gynecologic cancer cell panel viability, ATPlite luminescence, 48 h; series mostly up to 57.5 µM. The gist of the method: as §1
Test [12] in a line: Drug repurposing screens with cells derived from glioblastoma tumor samples (AID 1345199). Further: potency means the concentration at half of the fitted maximal effect; nearly all actives have a fitted effect of over 40% in size. To be noted: GBM patient neurospheres viability, ATP luminescence, 48 h; tumour line A. The gist of the method:
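Primary testing used CD133+ neurospheres from four GBM patients, seven concentrations, 48 h exposure and ATP-based viability; confirmation added three slower-growing patient lines.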

Test [13] is described as follows: qHTS assay to identify inhibitors of the type 1 interferon - major histocompatibility complex class I in skeletal muscle: Counter screen cell viability and HiBit confirmation (AID 1347412). Further: on the % scale 0 is the no-effect control and ±100 the full control effect; nearly all actives have a fitted effect of over 60% in size. The conditions noted are these: iHSKM muscle cells + IFN-b, HiBiT or CellTiter-Glo, 24 h; Viability; at 45.9 µM (top of the series). In outline: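 Duplicate plates, pinned identically: one read for HiBiT-tagged endogenous HLA-B luminescence, the other for ATP-content viability via CellTiter Glo. Cells were genome-engineered human myoblasts given 4 ng/ml IFN-b; compounds 12-pt, 1:3 from 46 uM final; 24 hr exposure.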

In test [14] the target is Nuclear receptor subfamily 1 group I member 2 (Rattus norvegicus) (UniProt Q9R1A7). Nature of the test: qHTS assay for small molecule activators of the rat pregnane X receptor (rPXR) signaling pathway (AID 651751; call rule not given here; further: 0% is about no effect). The conditions noted are these: rPXR reporter cells, luciferase (One-Glo), 24 h.
Nuclear receptor subfamily 1 group I member 2 (Rattus norvegicus), sequence (Q9R1A7 whole entry, looked up): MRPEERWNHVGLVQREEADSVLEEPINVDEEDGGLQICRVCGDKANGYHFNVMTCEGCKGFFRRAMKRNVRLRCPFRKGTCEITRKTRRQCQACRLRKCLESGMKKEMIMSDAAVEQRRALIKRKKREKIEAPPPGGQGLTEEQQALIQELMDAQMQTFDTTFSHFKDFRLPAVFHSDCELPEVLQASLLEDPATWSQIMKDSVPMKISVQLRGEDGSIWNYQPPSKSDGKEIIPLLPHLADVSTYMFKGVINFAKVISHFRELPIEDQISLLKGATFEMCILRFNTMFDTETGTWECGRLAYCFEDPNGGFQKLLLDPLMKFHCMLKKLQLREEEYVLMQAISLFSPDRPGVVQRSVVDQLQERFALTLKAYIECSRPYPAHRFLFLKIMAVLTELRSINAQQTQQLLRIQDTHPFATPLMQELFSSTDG
Test [15] is described as follows: qHTS assay for small molecule activators of the human pregnane X receptor (PXR) signaling pathway (AID 720659; call rule not given here; further: 0% is about no effect).

Values without a mark were called inactive. Records with an inconclusive call do not appear. The source made the active and inactive calls. Unless noted, the call rests on the fitted dose curve; in most records, active means well fitted curve in the direction sought with a large enough effect; inconclusive means small, poorly fitted or top-dose-only effect, or another doubt; inactive means no such curve, though single readings can be large; an effect the other way counts as inactive or inconclusive. Where a SMILES comes first, the peptide text is derived from it.

Turning to `C=CC(C)(CC/C=C(\C)CC/C=C(\C)CC(O)/C=C(\C)C(=O)O)O[C@@H]1O[C@H](CO)[C@@H](O)[C@H](O)[C@H]1O[C@@H]1O[C@H](CO)[C@@H](O)[C@H](O)[C@H]1O` (some centres not stated), the Potency result in [1], in test [2], in test [3], in test [4], in test [5] and in test [6] was “inactive” in each case. Besides, the Potency entry in test [7], in test [8], in [9], in test [10] and in [11] was “inactive” throughout.
Turning to `COc1cc(C/C(=C/NC(C)=O)N(CC(=O)Cc2ccccc2)C(C)=O)cc2c1OCO2`, the Potency result in [1], in [2], in test [3], in [4], in test [5] and in test [6] was “inactive” throughout. Moreover, the Potency result in test [7], in test [8], in test [9], in [10] and in [11] was “inactive” throughout.
As for `COc1cc2c(cc1O)C1(OC)Cc3ccc4c(c3C1N(C)CC2)OCO4` (configuration not stated), the Potency entry in test [1], in test [2], in [3], in test [4], in [5] and in [6] was “inactive” each time. Further, the Potency result in test [7], in test [8], in test [9], in test [10] and in [11] was “inactive” each time.
`CC1CC(=O)C2=C(O1)OC1(C)CCC3C(C)(C)C=CC(=O)C3(C)C1C2` (configuration not stated): the Potency result in test [1], in [2], in test [3], in [4], in test [5] and in test [6] was “inactive” each time. Also, the Potency entry in test [7], in test [8], in test [9], in test [10] and in test [11] was “inactive” each time.
As to `NCCCC[C@H](NC(=O)[C@@H]1Cc2ccccc2CN1C(=O)CCC(=O)c1ccccc1)C(=O)NCC(c1ccccc1)c1ccccc1`, the Potency result in [1], in test [2], in [3], in test [4], in test [5] and in test [6] was “inactive” in each case. Further, the Potency entry in test [7], in test [8], in test [9], in [10] and in [11] was “inactive” each time.
Take `C=C(C)[C@@H]1CC[C@](C)(O)[C@@H](OC(=O)c2ccccc2)C1`: the Potency entry in test [1], in test [2], in test [3], in test [4], in test [5] and in test [6] was “inactive” throughout. The Potency entry in [7], in test [8], in test [9], in test [10] and in test [11] was “inactive” throughout.
For `CNC(=O)COC(=O)NCCC1CCN(c2cccc(C)n2)CC1`, the Potency entry in [1], in test [2], in test [3], in [4], in test [5] and in [6] was “inactive” in each case. Moreover, the Potency result in test [7], in [8], in test [9], in test [10] and in test [11] was “inactive” each time.
On to `C[C@@H]1O[C@@H](O[C@H]2[C@H](O[C@H]3CC[C@@]4(C)C(CC[C@]5(C)C4CC=C4[C@@H]6CC(C)(C)CC[C@]6(C(=O)O)CC[C@]45C)[C@]3(C)CO)OC[C@H](O)[C@@H]2O)[C@H](O)[C@H](O[C@@H]2OC[C@@H](O)[C@H](O)[C@H]2O)[C@H]1O` (some centres not stated), for which the activity change, negative = cytotoxicity in test [1] was -8% [at 11.6 µM]; in test [2] it was -1.75% [at 11.6 µM]; in test [3] it was -1.5% [at 11.6 µM]; in test [4], 14.3% [at 11.6 µM]; in [5], -9.01% [at 11.6 µM]; in test [6], -2.58% [at 11.6 µM]. For the same molecule, the activity change, negative = cytotoxicity in test [7] is -5.88% [at 11.6 µM]; in test [8] it was -2.5% [at 11.6 µM]; in test [9] it was -0.901% [at 11.6 µM]; in test [10], -4.57% [at 11.6 µM]; in test [11] it was 4.64% [at 11.6 µM].
Regarding `CC[C@H]1OC(=O)C[C@@H](O)[C@H](C)[C@@H](O[C@@H]2O[C@H](C)[C@@H](O)[C@H](N(C)C)[C@H]2O)[C@@H](CCN2C[C@H](C)C[C@H](C)C2)C[C@@H](C)C(=O)/C=C/C(C)=C/[C@@H]1CO[C@@H]1O[C@H](C)[C@@H](O)[C@@H](OC)[C@H]1OC`, the Potency in [12] was 22.4 µM (active).
As for `NS(=O)(=O)OC[C@@H]1C[C@@H](n2ccc3c(N[C@H]4CCc5ccccc54)ncnc32)C[C@@H]1O`, the activity change, negative = inhibition in test [13] is -12.3%.
On to `CC1=C2[C@@H]([C@H](C)CC[C@H]2/C=C(\C)C(=O)O)[C@H](O)C1`, for which the max response in test [14] is -1.26%. Moreover, the molecule was called inactive in test [15].
As for `CCN[C@@H]1C[C@H](N)[C@@H](O[C@H]2OC(CN)=CC[C@H]2N)[C@H](O)[C@H]1O[C@H]1OC[C@](C)(O)[C@H](NC)[C@H]1O`, the Potency entry in [1], in test [2], in test [3], in [4], in test [5] and in test [6] was “inactive” throughout. The Potency result in [7], in test [8], in test [10] and in [11] was “inactive” throughout.
As to `CCOC(=O)N1CCC(NCCNC(=O)c2ccccc2C)CC1`, the Potency result in [1], in test [2], in test [3], in test [4], in test [5] and in test [6] was “inactive” in each case. Further, the Potency entry in test [7], in [8], in test [10] and in [11] was “inactive” throughout.
Regarding `CC1NC(=O)CNC(=O)C(C(C)C)NC(=O)C2CCCN2C(=O)C(C(C)C)NC(=O)C(Cc2c[nH]c3ccccc23)NC1=O` (configuration not stated) (cyclo(GAWVPV); configuration not given here), the Potency result in test [1], in test [2], in test [3], in test [4], in test [5] and in test [6] was “inactive” throughout. For the same molecule, the Potency entry in test [7], in test [8], in test [10] and in [11] was “inactive” each time.
Consider `C=CC(C)(C)O[C@@H]1O[C@H](CO[C@@H]2OC[C@](O)(CO)[C@H]2O)[C@@H](O)[C@H](O)[C@H]1O`, for which the Potency result in [1], in test [2], in [3], in test [4], in test [5] and in [6] was “inactive” throughout. Moreover, the Potency result in test [7], in test [8], in test [10] and in test [11] was “inactive” each time.
On to `CCC(C)C(=O)O[C@@H]1[C@@H](O)[C@@H](O[C@H]2O[C@H](CO)[C@@H](O)[C@H](O)[C@H]2O)O[C@H](CO)[C@H]1O` (some centres not stated), for which the Potency result in [1], in test [2], in [3], in test [4], in test [5] and in test [6] was “inactive” each time. In addition, the Potency entry in [7], in test [8], in [10] and in [11] was “inactive” in each case.
